This experiment relates to Salmonella enterica serovar Typhimurium SL1344. Put plainly: normalized intracellular growth (luminescence, IQM-normalized) in RAW264.7 macrophages (fraction of plate interquartile mean); higher = more bacterial growth (less inhibition). Particulars: 10 µM.

Each structure is given as a SMILES string. Where “and” joins values, the source holds several entries; their conditions need not be identical. Equal entries are not always repeated. ± gives the standard deviation of the averaged measurements. The full ranking holds about 1,600 compounds; the median of “normalized intracellular growth (luminescence, IQM-normalized) in RAW264.7 macrophages” is about 1, and the lowest 2% start at about 0.43. Only a selection was taken, and the lowest values are over-represented in it overall.

In the case of `C[C@H](N[C@@H](CCc1ccccc1)C(=O)O)C(=O)N1Cc2ccccc2C[C@H]1C(=O)O`, the normalized intracellular growth by setting is: (time point: T3 (3 h)) 1.03 ± 0.079; (time point: Tfinal (~6 h)) 1.08 ± 0.12.

In the case of `C=C(C)[C@H]1CC=C(C)CC1`, the normalized intracellular growth runs as follows: (time point: T3 (3 h)) 0.96 ± 0.013; (time point: Tfinal (~6 h)) 1.1 ± 0.098.

Regarding `OCc1cccnc1`, the normalized intracellular growth by setting is: (time point: T3 (3 h)) 1.056 ± 0.0048; (time point: Tfinal (~6 h)) 0.97 ± 0.051.

Take `COc1c(N2CCNC(C)C2)c(F)cc2c(=O)c(C(=O)O)cn(C3CC3)c12` (stereo unspecified): the normalized intracellular growth by setting is: (time point: T3 (3 h)) 1.02 ± 0.13; (time point: Tfinal (~6 h)) 0.015 ± 0.0035.

With `NC(=O)NS(=O)(=O)c1ccc(N)cc1`, the normalized intracellular growth (time point: T3 (3 h)) was found to be 0.98 ± 0.031 and the normalized intracellular growth (time point: Tfinal (~6 h)) was found to be 0.881 ± 0.095.

As for `CCn1cc(C(=O)O)c(=O)c2ccc(C)nc21`, the normalized intracellular growth came to 0.994 ± 0.03 (time point: T3 (3 h)) and 0.881 ± 0.37 (time point: Tfinal (~6 h)).

In the case of `CC(C)(CO)[C@@H](O)C(=O)NCCC(=O)NCCSSCCNC(=O)CCNC(=O)[C@H](O)C(C)(C)CO`, the normalized intracellular growth came out at 0.981 ± 0.048 (time point: T3 (3 h)) and 0.976 ± 0.089 (time point: Tfinal (~6 h)).

For `N=C(NCCCCCCNC(=N)NC(=N)Nc1ccc(Cl)cc1)NC(=N)Nc1ccc(Cl)cc1`, the normalized intracellular growth turned out to be 0.912 ± 0.078 (time point: T3 (3 h)) and 1.15 ± 0.014 (time point: Tfinal (~6 h)).

Take `COC(=O)/C=C/C(=O)OC`: the normalized intracellular growth came out at 0.935 ± 0.047 (time point: T3 (3 h)) and 0.937 ± 0.028 (time point: Tfinal (~6 h)).

Regarding `Cc1nc(C)c(Cl)c(O)c1Cl`, the normalized intracellular growth is, setting by setting: (time point: T3 (3 h)) 0.942 ± 0.035; (time point: Tfinal (~6 h)) 1.16 ± 0.1.

In turn, `CCCCC(=O)N(Cc1ccc(-c2ccccc2-c2nnn[nH]2)cc1)[C@H](C(=O)O)C(C)C` yielded a normalized intracellular growth (time point: T3 (3 h)) of 0.881 ± 0.033 and a normalized intracellular growth (time point: Tfinal (~6 h)) of 0.239 ± 0.016.

With `Cc1cc2nc3c(=O)[nH]c(=O)nc-3n(CC(O)C(O)C(O)COP(=O)(O)O)c2cc1C` (stereo unspecified), the normalized intracellular growth came out at 0.886 ± 0.064 (time point: T3 (3 h)) and 1.08 ± 0.19 (time point: Tfinal (~6 h)).

As for `O=S(=O)(O)CCCS(=O)(=O)O`, the normalized intracellular growth was 1.01 ± 0.095 (time point: T3 (3 h)) and 0.9 ± 0.34 (time point: Tfinal (~6 h)).

The molecule `FCOC(C(F)(F)F)C(F)(F)F` had a normalized intracellular growth (time point: T3 (3 h)) of 1.01 ± 0.052 and a normalized intracellular growth (time point: Tfinal (~6 h)) of 0.806 ± 0.18.

In turn, `C[C@]12C=CC(=O)C=C1CC[C@@H]1[C@@H]2[C@@H](O)C[C@@]2(C)[C@H]1CC[C@]2(O)C(=O)COC(=O)CCC(=O)O` yielded a normalized intracellular growth (time point: T3 (3 h)) of 1.02 ± 0.016 and a normalized intracellular growth (time point: Tfinal (~6 h)) of 0.815 ± 0.11.

For the molecule `CCn1cc(C(=O)O)c(=O)c2cc(F)c(N3CCN(C)CC3)cc21`, the normalized intracellular growth (time point: T3 (3 h)) amounted to 1.11 ± 0.11 and the normalized intracellular growth (time point: Tfinal (~6 h)) was found to be 0.012 ± 0.0031.

For `C[C@H]1COc2c(C3(N)CC3)c(F)cc3c(=O)c(C(=O)O)cn1c23`, the normalized intracellular growth worked out at 1.36 ± 0.11 (time point: T3 (3 h)) and 0.00812 ± 0.0004 (time point: Tfinal (~6 h)).

On to `O=C1c2ccccc2C(=O)C1c1ccc(Br)cc1`, for which the normalized intracellular growth stood at 1.08 ± 0.047 (time point: T3 (3 h)) and 1.15 ± 0.21 (time point: Tfinal (~6 h)).

Turning to `CC(C(=O)O)c1ccc(CC2CCCC2=O)cc1` (stereo unspecified), the normalized intracellular growth (time point: T3 (3 h)) came to 1.05 ± 0.055 and the normalized intracellular growth (time point: Tfinal (~6 h)) was found to be 1.06 ± 0.064.

For `OC[C@H]1O[C@@H](O[C@H]2[C@H](O)[C@@H](O)C(O)O[C@@H]2CO)[C@H](O)[C@@H](O)[C@H]1O` (stereo partly specified), the normalized intracellular growth is 1.05 ± 0.022 (time point: T3 (3 h)) and 1.04 ± 0.026 (time point: Tfinal (~6 h)).

For `Nc1ncn([C@@H]2O[C@H](CO)[C@@H](O)[C@H]2O)c(=O)n1`, the normalized intracellular growth was determined as 0.951 ± 0.029 (time point: T3 (3 h)) and 0.154 ± 0.087 (time point: Tfinal (~6 h)).

Turning to `CC(C)CCCC(C)NC(C)C` (stereo unspecified), the normalized intracellular growth (time point: T3 (3 h)) was 1 ± 0.017 and the normalized intracellular growth (time point: Tfinal (~6 h)) was 0.999 ± 0.11.

`O=C(CCCN1CCC(O)(c2ccc(Br)cc2)CC1)c1ccc(F)cc1` returned a normalized intracellular growth (time point: T3 (3 h)) of 0.391 ± 0.23 and a normalized intracellular growth (time point: Tfinal (~6 h)) of 1.28 ± 0.14.

Regarding `C[C@H]1O[C@@H](O[C@H]2[C@@H](O)C[C@H](O[C@H]3[C@@H](O)C[C@H](O[C@H]4CC[C@@]5(C)[C@H](CC[C@@H]6[C@@H]5CC[C@]5(C)[C@@H](C7=CC(=O)OC7)CC[C@]65O)C4)O[C@@H]3C)O[C@@H]2C)C[C@H](O)[C@@H]1O`, the normalized intracellular growth reads like this: (time point: T3 (3 h)) 1.03 ± 0.042; (time point: Tfinal (~6 h)) 1.08 ± 0.087.

As to `CCCc1nc(C(C)(C)O)c(C(=O)O)n1Cc1ccc(-c2ccccc2-c2nnn[nH]2)cc1`, the normalized intracellular growth reads like this: (time point: T3 (3 h)) 1.027 ± 0.0089; (time point: Tfinal (~6 h)) 1.118 ± 0.0057.

Turning to `Nc1nc(F)nc2c1ncn2[C@@H]1O[C@H](COP(=O)(O)O)[C@@H](O)[C@@H]1O`, the normalized intracellular growth turned out to be 0.982 ± 0.061 (time point: T3 (3 h)) and 1.16 ± 0.13 (time point: Tfinal (~6 h)).

Take `NC(=O)CCCCC1CCSS1` (stereo unspecified): the normalized intracellular growth by setting is: (time point: T3 (3 h)) 0.996 ± 0.093; (time point: Tfinal (~6 h)) 0.817 ± 0.12.

Molecule `COc1ccc(C[C@H](N)C(=O)N[C@H]2[C@@H](O)[C@H](n3cnc4c(N(C)C)ncnc43)O[C@@H]2CO)cc1` returned a normalized intracellular growth (time point: T3 (3 h)) of 0.993 ± 0.058 and a normalized intracellular growth (time point: Tfinal (~6 h)) of 1.05 ± 0.16.

The molecule `CCn1cc(C(=O)O)c(=O)c2cnc(N3CCNCC3)nc21` came in with a normalized intracellular growth (time point: T3 (3 h)) of 0.974 ± 0.034 and a normalized intracellular growth (time point: Tfinal (~6 h)) of 0.533 ± 0.082.

For the molecule `O=C(CCCN1CCC(O)(c2ccc(Cl)cc2)CC1)c1ccc(F)cc1`, the normalized intracellular growth by setting is: (time point: T3 (3 h)) 0.957 ± 0.056; (time point: Tfinal (~6 h)) 1 ± 0.085.

In turn, `CCOc1ccc(Cc2nccc3cc(OCC)c(OCC)cc23)cc1OCC` yielded a normalized intracellular growth (time point: T3 (3 h)) of 0.925 ± 0.09 and a normalized intracellular growth (time point: Tfinal (~6 h)) of 0.43 ± 0.11.

`CCCCCCc1ccc(O)cc1O.Nc1c2ccccc2nc2ccccc12` displayed a normalized intracellular growth (time point: T3 (3 h)) of 0.891 ± 0.014 and a normalized intracellular growth (time point: Tfinal (~6 h)) of 1.07 ± 0.012.

As for `OC[C@H]1O[C@H](O[C@H]2[C@H](O)[C@@H](O)C(O)O[C@@H]2CO)[C@H](O)[C@@H](O)[C@@H]1O` (stereo partly specified), the normalized intracellular growth runs as follows: (time point: T3 (3 h)) 0.919 ± 0.086; (time point: Tfinal (~6 h)) 0.986 ± 0.012.

In the case of `O=c1[nH]cnc2c1ncn2[C@@H]1O[C@H](CO)[C@@H](O)[C@H]1O`, the normalized intracellular growth by setting is: (time point: T3 (3 h)) 0.917 ± 0.048; (time point: Tfinal (~6 h)) 0.976 ± 0.13.

With `NC1CCN(c2c(F)cc3c(=O)c(C(=O)O)cn(C4CC4)c3c2Cl)C1` (stereo unspecified), the normalized intracellular growth was determined as 1.49 ± 0.071 (time point: T3 (3 h)) and 0.00632 ± 0.00035 (time point: Tfinal (~6 h)).

Regarding `OC[C@H]1O[C@H](O[C@]2(CCl)O[C@H](CCl)[C@@H](O)[C@@H]2O)[C@H](O)[C@@H](O)[C@H]1Cl`, the normalized intracellular growth is, setting by setting: (time point: T3 (3 h)) 0.91 ± 0.095; (time point: Tfinal (~6 h)) 0.0259 ± 0.0051.

Turning to `C[C@@H]1CN(c2c(F)c(F)c3c(=O)c(C(=O)O)cn(C4CC4)c3c2F)C[C@H](C)N1`, the normalized intracellular growth by setting is: (time point: T3 (3 h)) 0.986 ± 0.025; (time point: Tfinal (~6 h)) 0.0257 ± 0.0074.

Turning to `CC[C@H]1OC(=O)[C@H](C)[C@@H](O[C@H]2C[C@@](C)(OC)[C@@H](O)[C@H](C)O2)[C@H](C)[C@@H](O[C@@H]2O[C@H](C)C[C@H](N(C)C)[C@H]2O)[C@](C)(O)C[C@@H](C)C(=O)[C@H](C)[C@@H](O)[C@]1(C)O`, the normalized intracellular growth runs as follows: (time point: T3 (3 h)) 0.964 and 0.725; (time point: Tfinal (~6 h)) 0.913 and 0.963.

Source of the values: the supplement of paper PMC6331611.
